We go through 96 molecules from article PMC4336329 (PLoS ONE, 2015).

Among all 310,000 compounds or so, about 14,000 (4.5%) showed an effect of 50% or more. Effects have a minus sign here. For the sample, strong results were picked, then their nearest neighbours and some compounds at random.
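Further: peak tail current of the secondary pulse compared with the same well before compound.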

The target in the assay is human ether-à-go-go-related gene (hERG) potassium channel (human, UniProt Q12809). The assay can be described thus: primary screen, population patch clamp on CHO cells stably expressing hERG; higher = less effect of the substance.
Sequence of human ether-à-go-go-related gene (hERG) potassium channel (Q12809 whole entry, looked up): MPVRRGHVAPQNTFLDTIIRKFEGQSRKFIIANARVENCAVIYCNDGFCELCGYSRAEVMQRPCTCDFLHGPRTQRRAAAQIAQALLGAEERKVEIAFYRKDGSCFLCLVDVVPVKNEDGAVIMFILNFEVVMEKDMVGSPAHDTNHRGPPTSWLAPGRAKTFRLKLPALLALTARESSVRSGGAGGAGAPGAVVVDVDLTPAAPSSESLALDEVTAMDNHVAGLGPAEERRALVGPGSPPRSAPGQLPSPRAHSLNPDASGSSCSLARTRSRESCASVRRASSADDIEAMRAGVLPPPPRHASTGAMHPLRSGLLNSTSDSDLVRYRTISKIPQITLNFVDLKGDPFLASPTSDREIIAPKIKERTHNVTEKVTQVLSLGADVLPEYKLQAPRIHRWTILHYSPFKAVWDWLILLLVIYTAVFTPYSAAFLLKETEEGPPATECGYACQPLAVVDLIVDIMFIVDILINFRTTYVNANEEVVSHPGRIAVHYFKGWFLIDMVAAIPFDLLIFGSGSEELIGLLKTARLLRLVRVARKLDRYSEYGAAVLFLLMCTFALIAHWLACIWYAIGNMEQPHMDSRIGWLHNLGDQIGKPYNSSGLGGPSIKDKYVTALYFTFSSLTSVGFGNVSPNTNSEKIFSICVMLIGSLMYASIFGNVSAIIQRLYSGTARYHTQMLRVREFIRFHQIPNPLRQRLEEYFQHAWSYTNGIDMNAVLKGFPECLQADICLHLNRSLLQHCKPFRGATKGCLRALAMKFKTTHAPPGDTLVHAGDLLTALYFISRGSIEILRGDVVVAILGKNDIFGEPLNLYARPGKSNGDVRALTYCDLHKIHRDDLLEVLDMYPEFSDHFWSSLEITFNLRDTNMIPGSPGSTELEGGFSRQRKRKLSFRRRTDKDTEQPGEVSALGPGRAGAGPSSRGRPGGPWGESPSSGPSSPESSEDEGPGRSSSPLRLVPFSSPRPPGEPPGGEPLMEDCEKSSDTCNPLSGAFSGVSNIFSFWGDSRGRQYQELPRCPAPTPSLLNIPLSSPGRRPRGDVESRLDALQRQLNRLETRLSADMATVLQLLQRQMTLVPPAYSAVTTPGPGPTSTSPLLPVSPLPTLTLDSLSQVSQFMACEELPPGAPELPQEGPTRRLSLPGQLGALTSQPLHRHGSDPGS
`COCCCNC(=O)C1CCC(CNS(=O)(=O)c2ccc(C)cc2)CC1` (stereo not drawn): the “hERG current change (%, negative = inhibition) at 10uM” value is 14%. As for `CCNc1nc(CSc2ccccc2)nc2sc(C)c(C)c12`, the “hERG current change (%, negative = inhibition) at 10uM” value amounted to 1.64%. As to `CCOc1cccc(OCCOCCN2CCCC2)c1`, the “hERG current change (%, negative = inhibition) at 10uM” value is -10.1%. On to `O=C(c1ccc2c(=O)n(Cc3ccccc3Cl)c(=S)[nH]c2c1)N1CCCC1`, for which the “hERG current change (%, negative = inhibition) at 10uM” value was 4.9%.

Regarding `CCOc1cc(N2CCOCC2)c(OCC)cc1NC(=O)c1oc2ccccc2c1C`, the “hERG current change (%, negative = inhibition) at 10uM” value is 18.6%. The result for `CC(=O)N1c2c(cc(Br)cc2S(=O)(=O)NCc2ccccc2)CC1C` (stereo not drawn) reads -35.5%; that for `COC(=O)c1cc(S(=O)(=O)NCC2CCN(Cc3ccc(Cl)cc3)CC2)cn1C`, -17%; that for `COc1ccc(CC(=O)NCc2cccs2)cc1OC`, 2.71%. The same measure for `CN1CCN(C(=O)c2cnn(-c3ccccc3)c2NC(=O)c2cccs2)CC1`: -29.2%; for `NS(=O)(=O)c1ccc(-c2cccc(/C=C3\SC(=O)NC3=O)c2)cc1`: 7.87%. The same measure for `CCOc1ccc(CN(C)C(=O)CNC(=O)c2ccc(Br)o2)cc1OC`: -2.55%; for `O=C(CN(CC1CCCO1)C(=O)CNS(=O)(=O)c1ccc(Cl)cc1)NCCc1ccccc1` (stereo not drawn): -20.8%. For the molecule `COc1ccc(C)cc1NC(=O)COC(=O)C1CC1`, the “hERG current change (%, negative = inhibition) at 10uM” value was 6.16%. The result for `CS(=O)(=O)Nc1cccc(C2=NN(C(=O)c3ccco3)C(c3ccco3)C2)c1` (stereo not drawn) reads -2.88%; that for `C/C=C/C1=CC(=O)C[C@H](c2ccc(Cl)cc2)C1`, -63.9%; that for `CCOc1ccc(CNCCc2ccc(S(N)(=O)=O)cc2)cc1.Cl`, -70.1%. The result for `CCn1c(SCC(=O)Nc2ncc(C(F)(F)F)cc2Cl)nnc1-c1ccccc1` reads -12.6%; that for `COC(=O)C1=C(c2ccc(F)cc2OCc2ccccc2)C[C@@H]2CC[C@H]1N2C(=O)NC1CC1`, -10.4%; that for `O=C(Nc1ccc(Br)cc1)Nc1ccccc1Cl`, 19.7%. The result for `Cc1ccccc1CN1CCNCC1.Cl` reads 14%; that for `O=C(CSc1nnc(-c2ccc(Br)cc2)o1)N1CCN(C(=O)c2ccco2)CC1`, -54.6%. Take `COc1cc2c(cc1OC)C(c1ccc(Br)cc1)NC(=O)C2` (stereo not drawn): the “hERG current change (%, negative = inhibition) at 10uM” value came to 12.1%. The same measure for `Cc1ccc(NC(NC(=O)c2ccccc2[N+](=O)[O-])C(Cl)(Cl)Cl)cc1` (stereo not drawn): -5.27%. The result for `Cc1cccc(-n2c(Cc3ccccc3)nnc2SCc2ccc([N+](=O)[O-])cc2)c1` reads -37.6%. The result for `O=C(COc1cccc([N+](=O)[O-])c1)NN1C(=O)c2ccccc2C1=O` reads -5.95%.

For the molecule `O=C(NCCN1CCOCC1)c1cc(Sc2cccc(Cl)c2)nc2ccccc12`, the “hERG current change (%, negative = inhibition) at 10uM” value is reported as -77.2%. As to `CC(C)c1nc2cc(Cl)ccc2n(Cc2ccccc2)c1=O`, the “hERG current change (%, negative = inhibition) at 10uM” value amounted to 24.6%.

Turning to `CN(CC1CCOCC1)C(=O)CC1C(=O)NCCN1Cc1ccc(Cl)c(F)c1` (stereo not drawn), the “hERG current change (%, negative = inhibition) at 10uM” value stood at 10.4%. The same measure for `COc1ccccc1N1CCN(CC(C)N(C(=O)C2CCCCC2)c2ccccn2)CC1` (stereo not drawn): -67.9%; for `O=C(N/N=C/c1ccc(O)c([N+](=O)[O-])c1)C1CC1(c1ccccc1)c1ccccc1` (stereo not drawn): -50.7%. The same measure for `CC(=O)Nc1ccc(S(=O)(=O)N2CCN(c3nc4ccccc4n3CC(C)C)CC2)cc1`: -30.9%; for `CCC(=O)Nc1ccc(S(=O)(=O)Nc2ccc(Cl)nn2)cc1.Cl`: 11.7%. As for `CN(C)CCn1c2c(c(SCC(=O)Nc3nccs3)nc1=O)CCCC2`, the “hERG current change (%, negative = inhibition) at 10uM” value was -30%. The same measure for `CCCSc1nc2c(c(=O)[nH]c(=O)n2C)n1C`: 2.58%. The same measure for `O=C(Nc1cccc(C(F)(F)F)c1)C(Sc1ncnc2ccccc12)c1ccccc1` (stereo not drawn): 0.968%; for `Cc1c(Cl)cccc1NC(=O)CSc1nc2ncc(Cl)cc2[nH]1`: 17.7%. The result for `Cl.Oc1ccccc1Nc1nc(NCC2CCCO2)c2ccccc2n1` (stereo not drawn) reads -67.5%.

With `O=C(Cc1ccc(F)cc1)N1CCN(c2ccc([N+](=O)[O-])cc2)CC1`, the “hERG current change (%, negative = inhibition) at 10uM” value is -69.5%.

On to `COc1ccc(Cl)cc1NC(=O)CCS(=O)(=O)c1ccc(Br)cc1`, for which the “hERG current change (%, negative = inhibition) at 10uM” value amounted to 3.8%. Consider `COc1cccc(-c2nc(CS(=O)CC(=O)NCc3ccccc3)c(C)o2)c1` (stereo not drawn), for which the “hERG current change (%, negative = inhibition) at 10uM” value is given as -6.07%. The result for `CCOC(=O)C(C)Oc1c(Br)cc(C2NC(=O)NC(C)=C2C(C)=O)cc1OCC` (stereo not drawn) reads 3.1%; that for `COc1ccc(C(=O)NNc2cc(C)nc(NNC(=O)c3ccc(OC)cc3)n2)cc1`, 7.94%. `O=C(CSc1nc2ccccc2n1CC(=O)N1CCCC1)Nc1ccc2c(c1)OCO2`: the “hERG current change (%, negative = inhibition) at 10uM” value is -37.7%. The result for `O=S(=O)(c1cccc(COc2ccc(Cl)cc2Cl)c1)N1CCOCC1` reads 3.46%. As for `CCN(Cc1ccccc1)C(=O)c1cccc(S(=O)(=O)N2CCN(c3ccc(F)cc3)CC2)c1`, the “hERG current change (%, negative = inhibition) at 10uM” value came out at -47.2%. The same measure for `COC(=O)c1cc(CSc2ncnc3sccc23)oc1C`: 16.6%.

As for `CCOc1ccc2nc(NC(=O)Nc3cccs3)sc2c1`, the “hERG current change (%, negative = inhibition) at 10uM” value came out at 18%. The result for `COc1ccccc1N1CCN(C(=O)c2cc(=O)c3cc(C)ccc3o2)CC1` reads -50.7%; that for `Cc1ccc(CN2C3=NCCCN3c3ccccc32)cc1.Cl`, -61.2%. The result for `Cc1ccc(C)c(OCC(O)CN2CCC(C)CC2)c1C` (stereo not drawn) reads -33.6%.

In the case of `Cc1cccc(NC(=O)CN2CCN(CC(=O)Nc3ccc(-c4ccccc4)cc3)CC2)c1C`, the “hERG current change (%, negative = inhibition) at 10uM” value is -17%. The same measure for `COc1ccc(Oc2cccc(Cl)c2CNC(=O)c2ccccc2C(=O)O)cc1`: 4.98%. The result for `CN(CC(=O)Nc1ccccc1Br)C(=O)CCC1CCCC1` reads 9.57%; that for `Cc1cc(=O)[nH]c(SCc2cccc3cccnc23)n1`, 13.3%; that for `CCOc1cc(CNCCO)c(Cl)cc1OCC(=O)NCCc1ccccc1`, -6.82%. The same measure for `O=C(NCCO)/C(=C\c1ccc(Br)cc1)NC(=O)c1cccs1`: -3.91%; for `CC1(c2ccccc2Cl)NC(=O)N(CC(=O)Nc2ccc(N3CCCCC3)cc2)C1=O` (stereo not drawn): -21.9%.

Consider `CCC(C)N(C)Cc1cccc(C2(O)CCN(S(=O)(=O)c3ccc(F)c(C)c3)CC2)c1` (stereo not drawn), for which the “hERG current change (%, negative = inhibition) at 10uM” value is given as -72.4%. The same measure for `COc1ccc(OCCN2C(=O)NC3(CCc4ccccc4C3)C2=O)cc1` (stereo not drawn): -49.7%.

In the case of `CN(C)CCCN(C(=O)c1ccc(C(=O)c2ccccc2)cc1)c1nc2ccc(F)cc2s1`, the “hERG current change (%, negative = inhibition) at 10uM” value is given as -74.9%.

For `CC[n+]1c(SC)ccc2cc(OC)ccc21.[O-][Cl+3]([O-])([O-])[O-]`, the “hERG current change (%, negative = inhibition) at 10uM” value worked out at -10.6%. The result for `CCOC(=O)C1(Cc2ccccc2)CCCN(C(=O)C=C(C)C)C1` (stereo not drawn) reads 13.2%. The result for `Cc1cc(C)c(OCCNCc2ccccc2)c(C)c1.O=C(O)C(=O)O` reads -5.71%; that for `Cc1cccn2c(NCc3ccc4c(c3)OCO4)c(-c3ccc(O)cc3)nc12`, -22.6%.

Regarding `Cc1cc(C)c2sc(NC(=O)C3=COCCO3)nc2c1`, the “hERG current change (%, negative = inhibition) at 10uM” value amounted to -11.6%. `Cc1sc2nc(SC3CCOC3=O)n(Cc3ccccc3)c(=O)c2c1C` (stereo not drawn): the “hERG current change (%, negative = inhibition) at 10uM” value is listed as -9.22%. With `CN(C)c1ccc(/C=N/NC(=O)c2cccc(N3CCCC3=O)c2)cc1`, the “hERG current change (%, negative = inhibition) at 10uM” value came out at 12.7%. The same measure for `Cc1ccc(NC(=O)CSc2nc(=O)n(CCCN3CCOCC3)c3c2CCCC3)cc1`: -45.5%.

As for `O=C(CCCCCCN1C(=O)c2ccccc2C1=O)Nc1nccs1`, the “hERG current change (%, negative = inhibition) at 10uM” value worked out at 12.2%.

As to `COc1ccc(OC)c(/C=C/C(=O)OCC(=O)NC2CCCCCCC2)c1`, the “hERG current change (%, negative = inhibition) at 10uM” value turned out to be -4.68%. The result for `O=C(O)c1cc(-c2ccc3c(c2)OCO3)nc2ccc(Br)cc12` reads 9.07%; that for `Cc1ccc2nc(CSc3nnc(-c4ccco4)o3)cc(=O)n2c1`, -64.9%; that for `CCOc1ccc(NCc2cccn2-c2nnc(N3CCC(C(=O)NCCCN4C(C)CCCC4C)CC3)s2)cc1` (stereo not drawn), -69.3%. The result for `O=S(=O)(Cc1cc(NCc2ccccc2)nc(-c2ccncc2)n1)c1ccccc1` reads 20.3%; that for `COc1ccc(C(=O)N2CC3(C)C4CCC3(C)C2(C#N)C4)cc1OC` (stereo not drawn), 4.65%.

Consider `COc1ccc(C2/C(=C(/O)c3ccccc3)C(=O)C(=O)N2CCO)cc1` (stereo not drawn), for which the “hERG current change (%, negative = inhibition) at 10uM” value is -21.1%.

In the case of `COc1ccc(NC(=O)CCC(=O)N(Cc2ccc(OC)c(OC)c2)c2nccs2)cc1`, the “hERG current change (%, negative = inhibition) at 10uM” value came to 13.5%. The same measure for `N=c1n(CCOc2ccccc2)c2ccccc2n1CCN1CCOCC1`: -42.9%; for `COc1ccc(CNC(=O)CN(Cc2ccco2)C(=O)CNS(=O)(=O)c2ccccc2)cc1`: -38.7%. Consider `O=C1N(C2CCCC2)C[C@@H]2C[C@@H](c3cccn3-c3ccccn3)N3CCC[C@@]123`, for which the “hERG current change (%, negative = inhibition) at 10uM” value is -62.6%.

Consider `CCC1CCCCN1C(=O)CSc1nc(C)cc(C)n1` (stereo not drawn), for which the “hERG current change (%, negative = inhibition) at 10uM” value was -12.8%. The same measure for `NC(Cc1ccc(O)c([N+](=O)[O-])c1)C(=O)O` (stereo not drawn): 15.2%; for `COc1cc(C(CCN2CCCCC2)c2c(OC)cc(OC)c3c(C)cc(=O)oc23)cc(OC)c1OC` (stereo not drawn): -99.6%. The result for `O=C(COC(=O)C1=NN(c2ccccc2)C(=O)CC1)Nc1ccc([N+](=O)[O-])cc1C(F)(F)F` reads 5.08%; that for `OC(CN1CCN(c2ccccc2Cl)CC1)c1ccccc1` (stereo not drawn), -42.3%; that for `COc1ccccc1/C=C/CN1CCC(Oc2cc(C(=O)NC3CC3)ccc2OC)CC1`, -76.5%. For `Cc1cccc(C)c1NC(=O)N1CCC(C(=O)c2ccc(F)cc2)CC1`, the “hERG current change (%, negative = inhibition) at 10uM” value was determined as -22.6%. Consider `O=C(O)c1nn(-c2ccccc2)nc1-c1nn(-c2ccccc2)nc1C(=O)O`, for which the “hERG current change (%, negative = inhibition) at 10uM” value is 19.7%. The same measure for `Cc1ccccc1NC(=O)CSc1nnc(Cc2cccn2C)n1-c1ccc(F)cc1`: -0.084%. The result for `CCNCc1cc(Cl)c(OCc2ccccc2)c(OCC)c1.Cl` reads -8.51%. The result for `CN1CCC(NC(=O)NC2CCCCC2)CC1` reads 11.9%; that for `CCN1C(=O)NC(=O)/C(=C/c2cc(C)n(-c3sc(C)c(C)c3C#N)c2C)C1=O`, -4.66%. Consider `Cc1nc2cc(NC(=O)Nc3ccc(N4CCOCC4)cc3)ccc2n1C`, for which the “hERG current change (%, negative = inhibition) at 10uM” value is 6.34%. The result for `Cl.NS(=O)(=O)c1ccc(CCNCc2cc(Br)ccc2OCc2ccccc2F)cc1` reads -75.9%; that for `Cc1occc1C(=O)N1CCN(c2ccc([N+](=O)[O-])cc2)CC1`, -77.7%. The same measure for `O=C(O)/C=C1\NC(=O)c2ccccc21`: 17%.
